Common to all, as to details: concentration: 10 µM; 24 h
Test [1] concerns HCC1569. Description: cell number relative to DMSO (% of DMSO); higher = more cells (less growth inhibition / toxicity). The method, boiled down: (§1)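 Compounds were applied at 10 µM for 24 h at 37 °C, in triplicate, to HCC1569 and TDF cells. The cells were then fixed and stained for H1.0, and nuclei were counterstained with DAPI. Nuclear H1.0 intensity or cell number is reported relative to the plate control as a percent, taking the median of replicates. Smoothing for positional effects was applied to HCC1569 values only.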

In test [2] the test system is TDF. The test is described as above. The method, boiled down:
as §1

Test [3] concerns TDF. Description: H1.0 immunofluorescence intensity relative to DMSO (% of DMSO); higher = stronger H1.0 induction, active = 120 or more. In outline:
as §1

For test [4], the system named is HCC1569. The experiment in a line: H1.0 immunofluorescence intensity relative to DMSO (% of DMSO); higher = stronger H1.0 induction, active = 140 or more. The method, boiled down:
as §1

Drawing on the supplement of paper PMC7156485, this text covers cell number and H1.0 immunofluorescence intensity for 22 compounds.

± gives the standard deviation of the averaged measurements.
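Wherever H1.0 immunofluorescence intensity relative to DMSO is given: TDF is a line of transformed human dermal fibroblasts of mesenchymal origin.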
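Wherever cell number relative to DMSO is given: TDF denotes transformed human dermal fibroblasts of mesenchymal origin.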

Consider `CCc1cccc(N(C)C(N)=Nc2cccc3ccccc23)c1.Cl`, for which the cell number was 87.1 in test [1] and 90 in test [2]. Further, the H1.0 immunofluorescence intensity in test [3] was 115 (inactive); in test [4], 95.9 (inactive).

Consider `C#CCNCc1cc2cc(OCc3ccccc3)ccc2[nH]1` [N-((5-(benzyloxy)-1H-indol-2-yl)methyl)prop-2-yn-1-amine], for which the cell number stood at 82.8 in test [1] and 91 in test [2]. Also, the H1.0 immunofluorescence intensity was 96 (inactive) in test [3] and 136 (inactive) in test [4].

With `COc1ccc(-c2cc(=O)c3c(O)cc(O)cc3o2)cc1O` [Diosmetine], the cell number in test [1] worked out at 93.5; in test [2], 101. Moreover, the H1.0 immunofluorescence intensity is 99.2 (inactive) in test [3] and 114 (inactive) in test [4].

Turning to `Nc1ccc(N2C(=O)c3ccccc3C2=O)c(Cl)c1` [N-(4-Amino-2-chlorophenyl)phthalimide], the values for the cell number in test [1] and in test [2] were 103 and 107, respectively. The H1.0 immunofluorescence intensity in test [3] is 94.3 (inactive); in test [4], 100 (inactive).

Regarding `O=C(O)[C@@H]1C[C@H](C(=O)O)N1` [cis-Azetidine-2,4-dicarboxylic acid], the cell number in test [1] was 103; in test [2], 101. The values for the H1.0 immunofluorescence intensity in test [3] and in test [4] were 105 (inactive) and 109 (inactive), respectively.

In the case of `Nc1ccn(C2CCC(CO)O2)c(=O)n1` (stereo not drawn) ["2',3' - Dideoxycytidine"], the cell number is 107 in test [1] and 87.5 in test [2]. Besides, the values for the H1.0 immunofluorescence intensity in test [3] and in test [4] were 100 (inactive) and 101 (inactive), respectively.

Consider `CC1C(NC(=O)C(=NOC(C)(C)C(=O)O)c2csc(N)n2)C(=O)N1S(=O)(=O)O` (stereo not drawn) [Aztreonam], for which the cell number in test [1] and in test [2] was 105 throughout. The H1.0 immunofluorescence intensity was 93.1 (inactive) in test [3] and 103 (inactive) in test [4].

Take `CN1CCN(c2c(F)cc3c(=O)c(C(=O)O)cn4c3c2SCC4)CC1` [Rufloxacin]: the cell number turned out to be 107 in test [1] and 94.7 in test [2]. For the same compound, the figures for the H1.0 immunofluorescence intensity in test [3] and in test [4] were 100 (inactive) and 95.2 (inactive), respectively.

Regarding `CCCCCCCCC=CCCCCCCCC(=O)O` [9(Z)-Octadecenoic acid], the cell number in test [1] is 104; in test [2], 97.1. The H1.0 immunofluorescence intensity in test [3] was 97.5 (inactive); in test [4], 103 (inactive).

`O=C(Nc1cc(C(F)(F)F)cc(C(F)(F)F)c1)c1cc(Cl)ccc1O`: the cell number was found to be 57 in test [1] and 52.7 in test [2]. Moreover, the H1.0 immunofluorescence intensity was 115 (inactive) in test [3] and 122 (inactive) in test [4].

Consider `CC(O)C1C(=O)N2C(C(=O)O)=C(SC3CNC(C(=O)N(C)C)C3)C(C)C12` (stereo not drawn) [Meropenem], for which the cell number in test [1] was 105; in test [2] it was 98.2. Besides, the figures for the H1.0 immunofluorescence intensity in test [3] and in test [4] were 97 (inactive) and 94.3 (inactive), respectively.

On to `CC1CC=CC=CC=CC=CC(OC2OC(C)C(O)C(N)C2O)CC2OC(O)(CC(O)CC3OC3C=CC(=O)O1)CC(O)C2C(=O)O` (stereo not drawn) [Pimaricin], for which the cell number turned out to be 106 in test [1] and 94 in test [2]. Moreover, the H1.0 immunofluorescence intensity in test [3] was 94.9 (inactive); in test [4] it was 88.8 (inactive).

For the compound `CC(=O)Oc1cc(C(C)C)c(OCCN(C)C)cc1C.Cl` [Moxisylyte hydrochloride], the cell number in test [1] stood at 105; in test [2], 104. Further, the results for the H1.0 immunofluorescence intensity in test [3] and in test [4] were 91.4 (inactive) and 94.4 (inactive), respectively.

Regarding `COCCOC(=O)C1=C(C)NC(C)=C(C(=O)OC(C)C)C1c1cccc([N+](=O)[O-])c1` (stereo not drawn) [Nimodipine], the cell number came to 100 ± 2.9 in test [1] and 106 ± 3.4 in test [2]. Moreover, the H1.0 immunofluorescence intensity in test [3] is 91.6 (inactive); in test [4], 104 (inactive).

For `CCCS(=O)c1ccc2nc(NC(=O)OC)[nH]c2c1` (stereo not drawn) [Ricobendazole], the cell number in test [1] came out at 98.4; in test [2] it was 81.6. Also, the results for the H1.0 immunofluorescence intensity in test [3] and in test [4] were 114 (inactive) and 109 (inactive), respectively.

`C=C(CC)C(=O)c1ccc(OCC(=O)O)c(Cl)c1Cl` [Ethacrynic Acid]: the cell number is 100 in test [1] and 101 in test [2]. Besides, the H1.0 immunofluorescence intensity in test [3] was 95.9 (inactive); in test [4], 100 (inactive).

For `Cc1cc(N)c2ccccc2[n+]1CCCCCCCCCC[n+]1c(C)cc(N)c2ccccc21.[Cl-].[Cl-]` [Dequalinium dichloride], the cell number in test [1] was 74.8; in test [2] it was 64.1. Further, the H1.0 immunofluorescence intensity was 102 (inactive) in test [3] and 123 (inactive) in test [4].

For the compound `O=C(Nc1cc(C(=O)Nc2ccc(S(=O)(=O)[O-])cc2S(=O)(=O)[O-])cc(C(=O)Nc2ccc(S(=O)(=O)[O-])cc2S(=O)(=O)[O-])c1)Nc1cc(C(=O)Nc2ccc(S(=O)(=O)[O-])cc2S(=O)(=O)[O-])cc(C(=O)Nc2ccc(S(=O)(=O)[O-])cc2S(=O)(=O)[O-])c1.[Na+].[Na+].[Na+].[Na+].[Na+]` [NF449 octasodium salt], the figures for the cell number in test [1] and in test [2] were 97.4 and 92.8, respectively. Besides, the H1.0 immunofluorescence intensity is 89.6 (inactive) in test [3] and 108 (inactive) in test [4].

For `CC(N)=O` [Acetamide], the cell number was 113 in test [1] and 103 in test [2]. The H1.0 immunofluorescence intensity was 111 (inactive) in test [3] and 106 (inactive) in test [4].

For the compound `CCCCCCCCCCCC=CCCCCC(=O)O` [6(Z)-Octadecenoic acid], the cell number in test [1] worked out at 100; in test [2] it was 99.9. The H1.0 immunofluorescence intensity in test [3] is 101 (inactive); in test [4], 97.5 (inactive).

As to `COc1cc(C(=O)NS(=O)(=O)c2ccccc2C)ccc1Cc1cn(C)c2ccc(NC(=O)OC3CCCC3)cc12` [Zafirlukast], the values for the cell number in test [1] and in test [2] were 101 and 110, respectively. Further, the H1.0 immunofluorescence intensity in test [3] was 90.1 (inactive); in test [4], 105 (inactive).

Turning to `CCCCNc1c(C(=O)OCC)c(C)nc2c1cnn2CC` [Tracazolate], the cell number in test [1] was found to be 105; in test [2], 108. For the same compound, the H1.0 immunofluorescence intensity in test [3] was 92.8 (inactive); in test [4] it was 107 (inactive).
